This is part of a sample that, as a whole, favours compounds with a hit. Of some 83,000 tested, about 20% had one in any assay.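 Plates (96-well) were seeded with cells, treated with compound at one concentration, and incubated for 48 hours before percent growth was determined.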 A number with no mark means an inactive call. Activity calls are given as the source filed them. The calls were made as follows: active = growth percent below 10; inactive = the rest.

The first test concerns HS 578T breast. Description: NCI-60 one-dose screen, 48 h (100 = growth as untreated, 0 = no growth, -100 = all killed). The conditions noted are these: 10 µM unless noted.
As to `COc1ccc2nc(NC(=O)c3cc(-c4ccc(F)cc4)n4nc(-c5ccccc5)cc4n3)sc2c1`, the growth was 79.9%. The same measure, in the same setting: for `COc1cc(/C=C/C(=O)N2CCN(C(=O)/C=C/c3ccccc3)CC2)cc(OC)c1OC` the value was 113%. Same read-out and setting: to `O=C1C[C@@H]2/C(=C(O)\C=C\c3ccccc3)C(=O)C=C[C@@H]2O1` belongs -2.33% (active); to `COc1cc(/C=C/c2nnc(-c3cc(-c4ccccc4)n[nH]3)o2)cc(OC)c1OC`, 99.7%. As to `O=[N+]([O-])c1ccc2c(c1)S(=O)c1cc([N+](=O)[O-])ccc1N2`, the growth is 99.7%. With `C/C(=C\CCc1ccoc1)CC/C=C(\C)CCCN1CCC(CO)CC1`, the growth is 57.5%. As for `O=C1/C(=C/c2ccc([N+](=O)[O-])o2)Oc2ccc(Cl)cc21`, the growth was 68.7%. Still for that read-out and setting: to `COc1cc(C2NC(c3ccc(Cl)cc3)C(C)/C(=N/NC(N)=S)C2C)cc(OC)c1OC` (stereo not given) belongs 98.1%; to `CCC(CC)NCCCCCNc1cc(OC)cc2cccnc12`, 91.2%; to `CCOc1nc(-c2ccccc2)cc2c(O)c(C(=O)n3nc(C)cc3C)[nH]c(=O)c12`, 115%. As to `O=C(/C(=N/O)S(=O)(=O)c1ccccc1)c1cccs1`, the growth is 118%. The same measure, in the same setting: for `COc1cc(C2NC(c3ccc(Cl)cc3)C(C)C(=NC(=O)c3cnccn3)C2C)cc(OC)c1OC` (stereo not given) the value was 109%; for `COc1ccc2c(c1)C(=O)/C(=C/c1ccc([N+](=O)[O-])s1)O2`, -6.61% (active); for `COc1cc(C(=O)/C=C/c2cccnc2Nc2ccccc2)cc(OC)c1OC`, 24.2%. Same read-out and setting: for `CCCCn1c(Cc2ccc(Cl)cc2)nc2cc(OC)c(OC)cc2c1=O` the value was 114%.

Consider `OCCOc1c(Cl)cc(Cl)cc1Cl`, for which the growth is 98.4%.

On to `COc1ccc2nc3cc(Cl)ccc3c(N3CCN(c4ccnc(Nc5ccc(F)cc5)n4)CC3)c2c1`, for which the growth is 94.2%. `COc1ccc(-c2cc(Cc3cccs3)c(=O)n(Cn3ccc4ccccc43)n2)cc1`: the growth is 112%.

For `CCc1[nH]nc(-c2ccc(OC)cc2)c1-c1ccccc1OCCN(CC)CC`, the growth is 99.4%. For the compound `COc1ccc(-c2cc(C(=O)Nc3nc4cc(C)c(C)cc4s3)nc3cc(-c4ccccc4)nn23)cc1OC`, the growth was 111%. Take `Nc1ccc2c3c(cccc13)-c1ccccc1-2`: the growth is 89.2%. On the same count and under the same terms, to `COc1cccc(-c2nnc(N)o2)c1` belongs 101%; to `COc1cc2c(cc1OCCCOc1ccc(-c3cc4ccccc4c4ccccc34)cc1)N=C[C@@H]1CCCN1C2=O`, -15.3% (active).

Another test has as its system NCI/ADR-RES ovarian. Described as above. The settings on record: 10 µM unless noted.
For the compound `COc1ccc(-c2oc3cc(O)c(OC)c(O)c3c(=O)c2OC)cc1O`, the growth was -4.16% (active).

`c1ccc(-c2nnc(Nc3nnc(-c4ccccc4)s3)s2)cc1`: the growth is 118%.

As for `CCN1CCN(c2cc(-c3cn[nH]c3-c3cc(C)cc(OC)c3)nc(-c3cccnc3)n2)CC1`, the growth was 91.5%. Same read-out and setting: to `CCCn1cnc2c1c(=O)n(CCCCC(C)=O)c(=O)n2C` belongs 108%; to `O=C1C2C3C=CC(O3)C2C(=O)N1Nc1ccccc1` (stereo not given), 105%. On to `O=C(Nc1ccncc1)C(=O)c1cn(S(=O)(=O)c2cccc(F)c2)c2ccccc12`, for which the growth was -11.2% (active). In the case of `COc1ccc(-c2csc(NC(=O)c3cc(OC)c(OC)c(OC)c3)n2)cc1`, the growth is 115%.

With `CCC1=C(c2ccc(OC)cc2)C(C)(C)Oc2cc(O)c(CN3CCCC3)cc21`, the growth was 84.6%. Same read-out and setting: to `CCOc1nc(-c2ccccc2)cc2c(O)c(-c3nnco3)[nH]c(=O)c12` belongs 25.5%. On the same count and under the same terms, to `C=C1CC[C@@H]2[C@](C)(COC(C)=O)[C@H](OC(C)=O)CC[C@@]2(C)[C@@H]1CC(Nc1ccc(S(=O)(=O)Nc2cc(C)on2)cc1)C1=CCOC1=O` (stereo not given in full) belongs 31.6%. Consider `COc1ccc(C2=NN(C(=O)c3cc(OC)c(OC)c(OC)c3)C(c3ccc(C#N)cc3)C2)cc1OC` (stereo not given), for which the growth is 2.92% (active).

For the compound `O=C1/C(=N/O)CCc2ccccc21`, the growth is 102%.

In the case of `O=C(/C=C/c1cccnc1)NCCCCC1CCCN(C(=O)c2ccccc2)C1` (stereo not given), the growth is 32.1%. `COc1ccc(Nc2ccnc(NCCCNc3ccnc4cc(Cl)ccc34)n2)cc1`: the growth was 35.4%. Still for that read-out and setting: for `COc1ccc2nc(NC(=O)c3cc(-c4ccc(F)cc4)n4nc(-c5ccccc5)cc4n3)sc2c1` the value was 70.9%; for `COc1cc(/C=C/C(=O)N2CCN(C(=O)/C=C/c3ccccc3)CC2)cc(OC)c1OC`, 108%. Regarding `O=C1C[C@@H]2/C(=C(O)\C=C\c3ccccc3)C(=O)C=C[C@@H]2O1`, the growth is 7.67% (active). In the case of `COc1cc(/C=C/c2nnc(-c3cc(-c4ccccc4)n[nH]3)o2)cc(OC)c1OC`, the growth was 86.7%.

Turning to `O=[N+]([O-])c1ccc2c(c1)S(=O)c1cc([N+](=O)[O-])ccc1N2`, the growth is 102%. For the compound `C/C(=C\CCc1ccoc1)CC/C=C(\C)CCCN1CCC(CO)CC1`, the growth is 73.4%. For `O=C1/C(=C/c2ccc([N+](=O)[O-])o2)Oc2ccc(Cl)cc21`, the growth is 56.1%.

As for `COc1cc(C2NC(c3ccc(Cl)cc3)C(C)/C(=N/NC(N)=S)C2C)cc(OC)c1OC` (stereo not given), the growth is 94.1%. Still for that read-out and setting: for `CCC(CC)NCCCCCNc1cc(OC)cc2cccnc12` the value was 83.3%; for `CCOc1nc(-c2ccccc2)cc2c(O)c(C(=O)n3nc(C)cc3C)[nH]c(=O)c12`, 111%; for `O=C(/C(=N/O)S(=O)(=O)c1ccccc1)c1cccs1`, 97.3%. Same read-out and setting: for `COc1cc(C2NC(c3ccc(Cl)cc3)C(C)C(=NC(=O)c3cnccn3)C2C)cc(OC)c1OC` (stereo not given) the value was 101%. Same read-out and setting: to `COc1ccc2c(c1)C(=O)/C(=C/c1ccc([N+](=O)[O-])s1)O2` belongs 27.3%. As for `COc1cc(C(=O)/C=C/c2cccnc2Nc2ccccc2)cc(OC)c1OC`, the growth is 13.4%. Consider `CCCCn1c(Cc2ccc(Cl)cc2)nc2cc(OC)c(OC)cc2c1=O`, for which the growth was 75.7%. The same measure, in the same setting: to `OCCOc1c(Cl)cc(Cl)cc1Cl` belongs 102%. The same measure, in the same setting: to `COc1ccc2nc3cc(Cl)ccc3c(N3CCN(c4ccnc(Nc5ccc(F)cc5)n4)CC3)c2c1` belongs 71.3%. On the same count and under the same terms, for `COc1ccc(-c2cc(Cc3cccs3)c(=O)n(Cn3ccc4ccccc43)n2)cc1` the value was 107%; for `CCc1[nH]nc(-c2ccc(OC)cc2)c1-c1ccccc1OCCN(CC)CC`, 100%. As to `COc1ccc(-c2cc(C(=O)Nc3nc4cc(C)c(C)cc4s3)nc3cc(-c4ccccc4)nn23)cc1OC`, the growth is 102%. The same measure, in the same setting: to `Nc1ccc2c3c(cccc13)-c1ccccc1-2` belongs 95.2%; to `COc1cccc(-c2nnc(N)o2)c1`, 102%.

For `COc1cc2c(cc1OCCCOc1ccc(-c3cc4ccccc4c4ccccc34)cc1)N=C[C@@H]1CCCN1C2=O`, the growth was -46.1% (active).

Values taken from PubChem BioAssay (NCI).
